This note sets out measurements from PubChem BioAssay.

The structures appear in SMILES notation. Inconclusive results are not listed. Calls of active or inactive are those of the source.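 The calls were made as follows, unless noted: active = normalized viability below 100% at a tested concentration; inactive = the rest.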

Experiment [1] in a line: growth inhibition of DIPG glioma cells, dose response, cell-based, SU-DIPG-XVII, MIPE5.0, CellTiter-Glo, qHTS (AID 1347060; cut-off not given, nearly all actives have AC50 up to about 26 µM;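 as to AC50: cells exposed to compound for 48 hours before viability readout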). As to conditions: SU-DIPG-XVII viability, CellTiter-Glo ATP luminescence.
Experiment [2] can be described thus: growth inhibition of DIPG glioma cells, dose response, cell-based, SU-DIPG-IV, MIPE4.0, CellTiter-Glo, qHTS (AID 1347063; cut-off not given, nearly all actives have AC50 up to about 30 µM;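 also: compound exposure lasted 48 hours before the viability readout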). Particulars: SU-DIPG-IV viability, CellTiter-Glo ATP luminescence.
A short description of experiment [3]: JHH-DIPG-1 glioma cell viability, MIPE5.0 library, CellTiter-Glo luminescence, qHTS (AID 1347067; cut-off not given, nearly all actives have AC50 up to about 26 µM;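 also: cells exposed to compound for 48 hours before readout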). As to conditions: JHH-DIPG-1 glioma viability, CellTiter-Glo ATP luminescence.
Experiment [4] is described as follows: sensitizers of A549 cells to miR-34 induction, primary screen, imaging, A549 dox-inducible miR-34, nuclei and caspase counts (AID 1347080;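 active = compounds whose cell count with miR-34 switched on is under 0.7 times the count with it off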). As to conditions: A549 miR-34 inducible, Hoechst nuclei count, 48 h.
The nature of experiment [5]: modifiers of HSF1 nuclear foci, imaging, Selleck Cancer Library (AID 1347162; in the data active = plate-normalised HSF1 focus index below about 0.46). Particulars: human cells, at 10 µM; SSMD: measured here: HSF1 foci SSMD mean; cell count: measured here: cell number; plate-normalised HSF1 focus index: stronger effect = lower value.
Experiment [6] in a line: survival rescue of mitochondrial mutant cells in low glucose, primary screen, MELAS cybrids, Rieske KO mouse fibroblasts, CellTiter-Glo (AID 1508586;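 active = mean z-score across replicates of 1.96 or higher in either the MELAS or the Rieske mutant cell line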;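 also: z relative to plate mean and SD of compound and empty wells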). (Cellular ATP, detected with luciferase, serves as a proxy for viable cell number.)
A short description of experiment [7]: ovarian cancer cell viability with rucaparib, profiling panel, oncology-focused library, rucaparib conditional (AID 1508598). As to conditions: patient-derived ovarian cancer cells, CellTiter-Glo viability, 144 h, stronger effect = lower value.
Experiment [8] can be described thus: growth inhibition of DIPG glioma cells, dose response, cell-based, SU-DIPG-XIII, MIPE5.0, CellTiter-Glo, qHTS (AID 1347064; cut-off not given, nearly all actives have AC50 up to about 23 µM;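 as to AC50: cells exposed to compound for 48 hours before the viability read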). As to conditions: SU-DIPG-XIII viability, CellTiter-Glo ATP luminescence.
Experiment [9] in a line: viability loss in pontine glioma line – cell-based, SU-DIPG-XXV, MIPE5.0, CellTiter-Glo, qHTS, dose response (AID 1347065; cut-off not given, nearly all actives have AC50 up to about 26 µM;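 also: cells exposed to compound for 48 hours before ATP readout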). As to conditions: CellTiter-Glo ATP luminescence.
Experiment [10] can be described thus: SU-DIPG-VI glioma cell viability, MIPE4.0 library, CellTiter-Glo luminescence, qHTS (AID 1347066; cut-off not given, nearly all actives have AC50 up to about 30 µM;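 also: cells exposed to compound for 48 hours before readout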). As to conditions: CellTiter-Glo ATP luminescence.

Broadly, the AC50 is the midpoint of the concentration-response curve, whichever way the signal moves. What is called viability is a read-out of living cells in per cent, often relative to untreated cells. For the molecule `CNC(=O)c1cc(COc2nnc(Nc3ccc(Cl)cc3)c3ccoc23)ccn1`, the AC50 in [1] is 16.6 µM (active); in experiment [2], 20.9 µM (active); in experiment [3], 5.9 µM (active). The fold change in experiment [4] (stronger effect = lower value, cell number ratio, induced over uninduced) was 0.883 (inactive); in experiment [4] (measured here: relative caspase fold change +Dox/-Dox) it was 0.896. The cell count in experiment [4] (measured here: total cells with miR-34 induction, stronger effect = lower value) was found to be 5140; in [4] (measured here: total cells without miR-34 induction), 5820; in experiment [5] it was 4310. Moreover, the SSMD in experiment [5] was -14.1. Further, the plate-normalised HSF1 focus index in [5] was 0.266 (active). The z-score was -0.151 (inactive) in experiment [6] (MELAS cybrid survival, CellTiter-Glo 48 h, stronger effect = higher value) and 0.512 in experiment [6] (Rieske KO mouse fibroblast survival, CellTiter-Glo 72 h). For the same molecule, the viability was 113% (inactive) in experiment [7] (at 0.000305 µM, OCI-C5x cells, with rucaparib 10 µM, 100% = cells with rucaparib alone); 111% (inactive) in experiment [7] (at 0.000305 µM, OCI-C5x cells, without rucaparib); 105% (inactive) in experiment [7] (at 0.000305 µM, OCI-P5x cells, with rucaparib 20 µM, 100% = cells with rucaparib alone); 114% (inactive) in [7] (at 0.000305 µM, OCI-P5x cells, without rucaparib); 109% (inactive) in [7] (at 0.00122 µM, OCI-C5x cells, with rucaparib 10 µM, 100% = cells with rucaparib alone); 117% (inactive) in [7] (at 0.00122 µM, OCI-C5x cells, without rucaparib). Moreover, the viability in [7] (at 0.00122 µM, OCI-P5x cells, with rucaparib 20 µM, 100% = cells with rucaparib alone) is 102% (inactive); in [7] (at 0.00122 µM, OCI-P5x cells, without rucaparib) it was 109% (inactive); in experiment [7] (at 0.00488 µM, OCI-C5x cells, with rucaparib 10 µM, 100% = cells with rucaparib alone), 108% (inactive); in experiment [7] (at 0.00488 µM, OCI-C5x cells, without rucaparib), 113% (inactive); in [7] (at 0.00488 µM, OCI-P5x cells, with rucaparib 20 µM, 100% = cells with rucaparib alone), 102% (inactive); in [7] (at 0.00488 µM, OCI-P5x cells, without rucaparib), 108% (inactive). Further, the viability was 105% (inactive) in experiment [7] (at 0.0195 µM, OCI-C5x cells, with rucaparib 10 µM, 100% = cells with rucaparib alone); 105% (inactive) in experiment [7] (at 0.0195 µM, OCI-C5x cells, without rucaparib); 104% (inactive) in experiment [7] (at 0.0195 µM, OCI-P5x cells, with rucaparib 20 µM, 100% = cells with rucaparib alone); 109% (inactive) in experiment [7] (at 0.0195 µM, OCI-P5x cells, without rucaparib); 109% (inactive) in experiment [7] (at 0.0781 µM, OCI-C5x cells, with rucaparib 10 µM, 100% = cells with rucaparib alone); 110% (inactive) in experiment [7] (at 0.0781 µM, OCI-C5x cells, without rucaparib). Also, the viability in experiment [7] (at 0.0781 µM, OCI-P5x cells, with rucaparib 20 µM, 100% = cells with rucaparib alone) was 101% (inactive); in [7] (at 0.0781 µM, OCI-P5x cells, without rucaparib), 109% (inactive); in [7] (at 0.313 µM, OCI-C5x cells, with rucaparib 10 µM, 100% = cells with rucaparib alone) it was 108% (inactive); in experiment [7] (at 0.313 µM, OCI-C5x cells, without rucaparib), 113% (inactive); in [7] (at 0.313 µM, OCI-P5x cells, with rucaparib 20 µM, 100% = cells with rucaparib alone) it was 103% (inactive); in experiment [7] (at 0.313 µM, OCI-P5x cells, without rucaparib), 111% (inactive). Besides, the viability in experiment [7] (at 1.25 µM, OCI-C5x cells, with rucaparib 10 µM, 100% = cells with rucaparib alone) is 106% (inactive); in experiment [7] (at 1.25 µM, OCI-C5x cells, without rucaparib), 114% (inactive); in experiment [7] (at 1.25 µM, OCI-P5x cells, with rucaparib 20 µM, 100% = cells with rucaparib alone), 98.5% (active); in [7] (at 1.25 µM, OCI-P5x cells, without rucaparib), 108% (inactive); in experiment [7] (at 5 µM, OCI-C5x cells, with rucaparib 10 µM, 100% = cells with rucaparib alone) it was 114% (inactive); in experiment [7] (at 5 µM, OCI-C5x cells, without rucaparib), 128% (inactive). Also, the viability was 103% (inactive) in [7] (at 5 µM, OCI-P5x cells, with rucaparib 20 µM, 100% = cells with rucaparib alone) and 109% (inactive) in experiment [7] (at 5 µM, OCI-P5x cells, without rucaparib).
Consider `COc1cc(OC)cc(N(CCNC(C)C)c2ccc3ncc(-c4cnn(C)c4)nc3c2)c1`, for which the AC50 was 0.0661 µM (active) in experiment [1], 0.0661 µM (active) in experiment [8] and 0.0833 µM (active) in experiment [9].
With `CN1c2ccccc2C(=O)N2CCc3c([nH]c4ccccc34)C21` (configuration not stated), the AC50 is 2.95 µM (active) in experiment [1], 2.35 µM (active) in experiment [9] and 5.25 µM (active) in experiment [3]. Moreover, the molecule was classed as inactive in experiment [2] and in experiment [10].
In the case of `C[C@H]1Oc2cc(cnc2N)-c2c(nn(C)c2C#N)CN(C)C(=O)c2ccc(F)cc21`, the AC50 is 14.8 µM (active) in experiment [1], 10.5 µM (active) in experiment [8] and 9.34 µM (active) in experiment [9].
Turning to `CCNC(=O)Nc1ccc(-c2nc3c(c(N4CCOC[C@@H]4C)n2)CCN(C2COC2)C3)cc1`, the AC50 is 2.95 µM (active) in experiment [1], 0.332 µM (active) in experiment [2] and 1.32 µM (active) in experiment [9].
Regarding `C[C@@H]1Cc2c([nH]c3ccccc23)[C@@H](c2c(F)cc(/C=C/C(=O)O)cc2F)N1CC(C)(C)F`, the molecule was called inactive in [1] and in experiment [8].
On to `COc1ccc(-c2cc3nccn3c(Nc3ncccc3C(N)=O)n2)cc1OC`, for which the AC50 in experiment [1] is 11.8 µM (active); in experiment [2], 3.32 µM (active); in [8], 4.68 µM (active); in experiment [9], 5.25 µM (active). The molecule further displayed an SSMD in [5] of -0.302. The molecule further had a cell count in experiment [5] of 6940. For the same molecule, in experiment [5], the plate-normalised HSF1 focus index is 0.994 (inactive).
